An excerpt weighted towards active compounds, which were near 3.1% of everything screened.
VDR inhibitor – blocks the human vitamin D receptor | P11473 | VDR-SRC2-3 peptide fluorescence polarization, 2 h | Potency, µM, without a hit: max response, negative = inhibition, actives largely listed as inhibitors | 400,000 compounds, 0.93% hits | AID 504847; note: potency is the fitted concentration of half-maximal effect; % is set by controls: 0 for no effect and ±100 for the full control effect
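VDR–SRC2-3 interaction, FP format. Cmpds 23 nl via pintool, brief spin, 2 h ambient incubation.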
PLK1 PBD block – inhibitors of human PLK1 polo-box domain binding; P53350; Plk1 PBD binding of FITC phosphopeptide, fluorescence polarization; Potency, µM, for the others: max response, negative = inhibition, usual class: inhibitors; 360,000 compounds, 2.8% hits; AID 720504; note: potency is the fitted concentration of half-maximal effect; series mostly up to about 57 µM; % is set by controls: 0 for no effect and ±100 for the full control effect; nearly all actives have a fitted effect of over 65% in size
Target sequence (P53350 whole entry, looked up, the tested form may be a part): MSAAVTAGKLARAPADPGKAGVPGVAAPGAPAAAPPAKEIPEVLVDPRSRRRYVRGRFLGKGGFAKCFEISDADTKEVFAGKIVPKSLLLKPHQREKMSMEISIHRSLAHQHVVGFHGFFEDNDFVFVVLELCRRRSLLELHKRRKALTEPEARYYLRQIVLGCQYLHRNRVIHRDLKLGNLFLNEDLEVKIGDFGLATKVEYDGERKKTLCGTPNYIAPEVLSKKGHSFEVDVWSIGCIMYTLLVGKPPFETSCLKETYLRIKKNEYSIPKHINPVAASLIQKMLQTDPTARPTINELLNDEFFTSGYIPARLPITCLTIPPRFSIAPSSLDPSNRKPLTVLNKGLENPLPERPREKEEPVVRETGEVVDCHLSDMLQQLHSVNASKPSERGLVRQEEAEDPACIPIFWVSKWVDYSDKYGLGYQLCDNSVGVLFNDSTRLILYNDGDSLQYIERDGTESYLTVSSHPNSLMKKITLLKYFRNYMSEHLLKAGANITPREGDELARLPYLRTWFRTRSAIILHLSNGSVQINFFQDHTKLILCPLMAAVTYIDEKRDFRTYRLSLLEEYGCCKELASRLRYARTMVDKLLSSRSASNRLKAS
Vif-A3G inh – inhibitors of Vif-APOBEC3G interaction; Q9HC16; HeLa A3G-eYFP + Vif (tagged APOBEC3G with the HIV-1 protein that degrades it), YFP fluorescence, overnight; Potency, µM (top dose mostly 46.1 µM), for inactives: top-dose activity, negative = active, actives largely listed as inhibitors; 410,000 compounds, 0.076% hits; AID 602310; note: potency is the fitted concentration of half-maximal effect; % is set by controls: 0 for no effect and ±100 for the full control effect; nearly all actives have a fitted effect of over 60% in size
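HeLa cells stably expressing Vif and C-terminally eYFP-tagged A3G, seeded overnight at 37 deg C, then exposed to compound by pintool overnight at 37 deg C. Rise in yellow fluorescence (Ex 488/Em 500-530, Acumen) marks blocked Vif-driven A3G degradation.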
TSHR antagonist – human thyrotropin receptor antagonism. TSHR-expressing cells, TSH-stimulated cAMP HTRF, 2 h; stronger effect = lower value. activity change, negative = inhibition, % at 11.5 µM. 330,000 compounds, 0.2% hits. AID 504810;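 active = activity change below a set negative limit, meaning inhibition stronger than a set level, cut at about -70% in these data; inconclusive = activity change between two set negative limits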; note: % is set by controls: 0 for no effect and ±100 for the full control effect
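Freshly harvested TSHR cells receive pin-tooled compound, then EC80 TSH at 4nM final. After 2 hours at 37 deg C, antibody in lysis buffer and cAMP-d2 are added; 30 minutes at ambient temperature precede the HTRF read.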
Vif-A3F inh – Vif-A3F binding inhibition | Potency, µM (series often up to 46.1 µM), without a hit: at the highest dose activity, negative = active | 390,000 compounds, 0.2% hits | HeLa A3F-eYFP + Vif (tagged APOBEC3F with the HIV-1 protein that degrades it), YFP fluorescence increase | AID 602313; note: potency is the fitted concentration of half-maximal effect; % of control where 0% means no effect; nearly all actives have a fitted effect of over 65% in size
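HeLa cells stably expressing Vif plus C-terminally eYFP-tagged A3F were seeded, incubated overnight at 37 deg C, dosed with compound, incubated overnight again at 37 deg C. Yellow fluorescence (Ex 488/Em 500-530) reported blocked Vif-mediated A3F-eYFP degradation.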
Active calls of the source: *; ! = repeats disagree. Unless noted, calls come from the whole dose curve; as a rule, active = well fitted curve in the direction sought with a large enough effect; inconclusive = small, poorly fitted or top-dose-only effect, or another doubt; inactive = no such curve, though single readings can be large; an effect the other way counts as inactive or inconclusive.

Results for COC(=O)c1ccc(NC(=O)COc2ccccc2C(=O)Nc2ccccc2)cc1 ?
Vif-A3G inh: 1%

What do the screens show for `Cc1c(NC(=O)COC(=O)CCC(=O)c2ccc(Cl)cc2)c(=O)n(-c2ccccc2)n1C`?
VDR inhibitor: inconclusive; PLK1 PBD block: 17µM*; Vif-A3G inh: -2%; TSHR antagonist: 4; Vif-A3F inh: -13%

What do the screens show for `CCNC(=O)c1sc(=S)n(CC)c1N`?
VDR inhibitor: -9%; PLK1 PBD block: 27µM*; Vif-A3G inh: 2%; TSHR antagonist: 2; Vif-A3F inh: -1%

How did Cc1oc2c(c1C(=O)Nc1cccc3ccccc13)CCCC2 do in these assays?
VDR inhibitor: inconclusive; PLK1 PBD block: 3µM*; Vif-A3G inh: -11%; TSHR antagonist: -23; Vif-A3F inh: -8%

What do the screens show for `O=C(c1ccc(Cl)c([N+](=O)[O-])c1)N(Cc1ccc(Cl)cc1)C1CCS(=O)(=O)C1` (stereo not given)?
VDR inhibitor: -29%; PLK1 PBD block: 4%; Vif-A3G inh: -12%; TSHR antagonist: -4; Vif-A3F inh: 1%

Results for COc1cc(C(=O)NCC(=O)N2CCN(S(=O)(=O)c3cc(C)ccc3C)CC2)cc(OC)c1OC ?
VDR inhibitor: -2%; PLK1 PBD block: 3%; Vif-A3G inh: 6.3µM*; TSHR antagonist: 9; Vif-A3F inh: -15%

How did CCOc1ccc(/C=C2\SC(=S)NC2=O)cc1OC do in these assays?
VDR inhibitor: -4%; PLK1 PBD block: -19%; Vif-A3G inh: 2%; TSHR antagonist: -25; Vif-A3F inh: 2%

What do the screens show for `Cc1ccc(S(=O)(=O)CCC(=O)OCC(=O)NCc2ccc(F)cc2)cc1`?
PLK1 PBD block: -1%; Vif-A3G inh: -6%; Vif-A3F inh: -8%

How did CC(/C=C1\SC(=S)N(CCCC(=O)Nc2ccc(C(=O)O)cc2)C1=O)=C\c1ccccc1 do in these assays?
VDR inhibitor: -22%; PLK1 PBD block: inconclusive; Vif-A3G inh: -7%; TSHR antagonist: -15; Vif-A3F inh: 2%

How did Cn1c(CNC(=O)C(Cc2ccccc2)NC(=O)c2cccc(F)c2)cc(=O)n(C)c1=O (stereo not given) do in these assays?
VDR inhibitor: -10%; PLK1 PBD block: 27µM*; Vif-A3G inh: -5%; TSHR antagonist: 42; Vif-A3F inh: -8%

Results for O=C(/C=C/c1ccc(Cl)cc1)Nc1ccc(N2CCOCC2)cc1 ?
VDR inhibitor: inconclusive; PLK1 PBD block: 24µM*; Vif-A3G inh: -2%; TSHR antagonist: 6; Vif-A3F inh: 7%

Results for Cc1ccc(S(=O)(=O)N2[C@@H](c3ccc(C#N)cc3)C(C(=O)O)=C[C@H]2CC2CCCC2)cc1 ?
VDR inhibitor: inconclusive; PLK1 PBD block: 30µM*; Vif-A3G inh: -2%; TSHR antagonist: -8; Vif-A3F inh: -30%

Results for COc1cccc(Cn2c(=O)c(C)nc3cnc(OCc4ccccc4)nc32)c1 ?
VDR inhibitor: -8%

What do the screens show for `COc1c(C)cc(Br)cc1C(=O)NC(=S)Nc1ccc(Cl)c(C(=O)O)c1`?
VDR inhibitor: -16%; PLK1 PBD block: 17µM*; Vif-A3G inh: -6%; TSHR antagonist: -8; Vif-A3F inh: -5%

What do the screens show for `O=C(O)c1c(-c2ccccc2)oc2ccc(OCc3ccc(Cl)c(Cl)c3)cc12`?
VDR inhibitor: inconclusive; Vif-A3G inh: 0%; Vif-A3F inh: -10%

Results for N#C/C(=C\c1ccc(N2CCOCC2)o1)C(=O)NCCc1ccccc1 ?
VDR inhibitor: -2%; PLK1 PBD block: 92%; Vif-A3G inh: 2%; TSHR antagonist: -7; Vif-A3F inh: 22µM*

Results for COc1ccc(-c2nn3c(COc4ccccc4)nnc3s2)cc1OC ?
VDR inhibitor: -3%; PLK1 PBD block: inconclusive; Vif-A3G inh: 2%; TSHR antagonist: 39; Vif-A3F inh: 3%

What do the screens show for `CCN1C(=O)/C(=C\c2ccc(-c3ccc([N+](=O)[O-])cc3OC)o2)SC1=Nc1cccc(C(=O)O)c1`?
VDR inhibitor: inconclusive; PLK1 PBD block: 21µM*; Vif-A3G inh: 5%; TSHR antagonist: -4; Vif-A3F inh: -3%

What do the screens show for `O=C(c1cc(COc2c(F)cccc2F)on1)N1CCCCCC1`?
VDR inhibitor: -5%; PLK1 PBD block: -14%; Vif-A3G inh: -2%; TSHR antagonist: 16; Vif-A3F inh: -3%

Results for CCC1Sc2ccc(S(=O)(=O)CCC(=O)N3CCc4ccccc43)cc2NC1=O (stereo not given) ?
VDR inhibitor: -14%; PLK1 PBD block: -19%; Vif-A3G inh: 5%; TSHR antagonist: 18; Vif-A3F inh: -4%

How did CCOc1ccc(NC(=O)c2nc(S(=O)(=O)Cc3ccc(C)cc3)ncc2Cl)cc1 do in these assays?
Vif-A3G inh: -7%

What do the screens show for `CC1(C)CC(=S)Nc2ccccc2S1`?
VDR inhibitor: inconclusive; PLK1 PBD block: 27µM*; Vif-A3G inh: 0%; TSHR antagonist: 6; Vif-A3F inh: -2%

How did COc1cccc(-c2[nH]nc3c2C(c2ccsc2)C(C#N)=C(N)O3)c1 (stereo not given) do in these assays?
VDR inhibitor: -22%; PLK1 PBD block: inconclusive; Vif-A3G inh: 0%; TSHR antagonist: -18; Vif-A3F inh: 1%

Results for CSCC[C@H](NC(=O)[C@H](CO)NC(=O)[C@H](Cc1ccc(O)cc1)NC(=O)[C@@H](N)CO)C(=O)N[C@@H](CCC(=O)O)C(=O)N[C@@H](Cc1cnc[nH]1)C(=O)N[C@@H](Cc1ccccc1)C(=O)N[C@@H](CCCNC(=N)N)C(=O)N[C@@H](Cc1c[nH]c2ccccc12)C(=O)NCC(=O)N[C@@H](CCCCN)C(=O)N1CCC[C@H]1C(=O)N[C@H](C(=O)NCC(=O)N[C@@H](CCCCN)C(=O)N[C@@H](CCCCN)C(=O)N[C@@H](CCCNC(=N)N)C(=O)N[C@@H](CCCNC(=N)N)C(=O)N1CCC[C@H]1C(=O)N[C@H](C(=O)N[C@@H](CCCCN)C(=O)N[C@H](C(=O)N[C@@H](Cc1ccc(O)cc1)C(=O)N1CCC[C@H]1C(=O)O)C(C)C)C(C)C)C(C)C ?
VDR inhibitor: -4%

Results for CCCc1sc(N2CCCC(C(N)=O)C2)nc1-c1ccccc1 (stereo not given) ?
VDR inhibitor: 79µM*; PLK1 PBD block: 24µM*; Vif-A3G inh: -8%; TSHR antagonist: 0; Vif-A3F inh: 5%

Results for O=C1c2cccc3c([N+](=O)[O-])ccc(c23)C(=O)N1O ?
VDR inhibitor: -1%; PLK1 PBD block: inconclusive; Vif-A3G inh: 11µM*; TSHR antagonist: 0; Vif-A3F inh: 5µM*

Results for O=C(CNS(=O)(=O)c1ccc(C(=O)N2CCCCC2)cc1)N1CCCCC1 ?
VDR inhibitor: -10%; PLK1 PBD block: 30µM*; Vif-A3G inh: -1%; TSHR antagonist: 12

Results for CCc1ccc(NC(=S)Nn2cnnc2)cc1 ?
VDR inhibitor: -10%; PLK1 PBD block: 17µM*; Vif-A3G inh: 3%; TSHR antagonist: 18; Vif-A3F inh: -20%

Results for Cc1nn(C)cc1C(=O)Nc1cc(Oc2ccc(Cl)cc2)cc([N+](=O)[O-])c1 ?
VDR inhibitor: -16%; PLK1 PBD block: 27µM*; Vif-A3G inh: 0%; TSHR antagonist: -25; Vif-A3F inh: 0%

How did N#Cc1c(-c2ccc(Cl)cc2)cc(-c2cccs2)nc1SCC(=O)O do in these assays?
VDR inhibitor: inconclusive; PLK1 PBD block: 17µM*; Vif-A3G inh: 7%; TSHR antagonist: -19; Vif-A3F inh: 2%

Results for Cc1ccccc1N/N=C/c1sc(=O)n(Cc2cccc(C(=O)O)c2)c1Cl ?
VDR inhibitor: inconclusive; PLK1 PBD block: 27µM*; Vif-A3G inh: -8%; TSHR antagonist: -45; Vif-A3F inh: -1%

How did S=C(NCCCc1cnc[nH]1)NCCCN(Cc1ccc(Cl)cc1)c1ccc(-c2ccccc2)cn1 do in these assays?
VDR inhibitor: 3%; Vif-A3G inh: -15%
